# Measured values: publication PMC7862700, “An all-to-all approach to the identification of sequence-specific readers for epigenetic DNA modifications on cytosine”
# Key:
# Assay in all cases: DAPPL (digital affinity profiling via proximity ligation, sequencing); 10 mM Tris-HCl pH 7.5, 50 mM NaCl, 1 mM DTT, 4% glycerol, room temperature, 30 min; GST-TFs on glutathione beads, 16-mer random dsDNA library, 0.1% formaldehyde crosslink after washing; high values mean tight binding
# [1] = molecular target: T1, FEV (Homo sapiens, UniProt Q99581 1-238); conditions: protein: recombinant; tags: N-terminal GST; dsDNA, one strand shown
# T1 sequence: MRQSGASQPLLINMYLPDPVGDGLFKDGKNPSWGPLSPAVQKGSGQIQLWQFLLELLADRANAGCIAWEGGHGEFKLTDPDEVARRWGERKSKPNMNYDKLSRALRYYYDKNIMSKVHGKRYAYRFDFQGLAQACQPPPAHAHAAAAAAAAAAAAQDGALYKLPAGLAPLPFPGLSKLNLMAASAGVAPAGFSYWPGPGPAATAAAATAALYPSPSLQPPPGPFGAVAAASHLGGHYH
# Procedure, shortened: (§1)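 Each value of binding signal is a hexamer's read frequency for a factor divided by the same hexamer's frequency in the tag-only sample. Barcoded, bead-captured GST fusions of human transcription factors made in yeast were pooled with that sample and incubated with 200 nmole of a random double-stranded 16-mer DNA library in Tris/NaCl/DTT/glycerol buffer at room temperature for 30 min. Washing, 0.1% formaldehyde crosslinking, proximity ligation, PCR and Illumina NextSeq500 sequencing followed.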
# [2] = molecular target: ETV5 (Homo sapiens, UniProt P41161 1-510); conditions: protein: recombinant; tags: N-terminal GST; dsDNA, one strand shown
# Chain of ETV5 (P41161 whole entry): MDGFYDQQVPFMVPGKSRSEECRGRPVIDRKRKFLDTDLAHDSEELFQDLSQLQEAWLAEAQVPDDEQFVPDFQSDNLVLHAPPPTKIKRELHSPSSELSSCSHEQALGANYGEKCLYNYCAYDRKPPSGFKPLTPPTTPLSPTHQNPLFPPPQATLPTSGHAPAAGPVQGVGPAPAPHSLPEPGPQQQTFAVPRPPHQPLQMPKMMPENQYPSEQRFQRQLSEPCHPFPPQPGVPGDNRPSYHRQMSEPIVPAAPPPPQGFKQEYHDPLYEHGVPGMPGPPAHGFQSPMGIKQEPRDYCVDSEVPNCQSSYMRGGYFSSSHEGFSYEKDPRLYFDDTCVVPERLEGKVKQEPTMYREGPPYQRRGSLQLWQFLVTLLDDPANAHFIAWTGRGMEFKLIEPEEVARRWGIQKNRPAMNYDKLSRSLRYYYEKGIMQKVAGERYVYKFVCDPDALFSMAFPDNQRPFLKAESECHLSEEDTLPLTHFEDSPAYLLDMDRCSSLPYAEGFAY
# Procedure, shortened: as §1
# [3] = molecular target: HSF1 (Homo sapiens, UniProt Q00613 1-529); conditions: protein: recombinant; tags: N-terminal GST; chain copies: 3; dsDNA, one strand shown
# Chain of HSF1 (Q00613 whole entry): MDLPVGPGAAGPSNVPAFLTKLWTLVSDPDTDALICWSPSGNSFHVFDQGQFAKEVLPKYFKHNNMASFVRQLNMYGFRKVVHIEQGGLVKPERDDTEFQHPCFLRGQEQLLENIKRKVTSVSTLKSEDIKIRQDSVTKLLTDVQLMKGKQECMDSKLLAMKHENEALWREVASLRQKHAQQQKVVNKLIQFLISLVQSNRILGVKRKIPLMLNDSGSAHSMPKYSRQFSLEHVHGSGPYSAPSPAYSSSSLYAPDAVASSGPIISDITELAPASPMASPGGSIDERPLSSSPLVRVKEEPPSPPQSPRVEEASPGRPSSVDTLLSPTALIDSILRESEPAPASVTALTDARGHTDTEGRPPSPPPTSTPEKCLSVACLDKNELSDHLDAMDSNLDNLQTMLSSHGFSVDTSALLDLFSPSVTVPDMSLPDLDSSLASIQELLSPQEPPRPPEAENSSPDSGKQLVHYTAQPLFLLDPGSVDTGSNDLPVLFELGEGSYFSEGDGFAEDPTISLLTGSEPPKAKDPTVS
# Procedure, shortened: as §1
# [4] = molecular target: T2, SPIC (Homo sapiens, UniProt Q8N5J4 1-248); conditions: protein: recombinant; tags: N-terminal GST; dsDNA, one strand shown
# T2 sequence: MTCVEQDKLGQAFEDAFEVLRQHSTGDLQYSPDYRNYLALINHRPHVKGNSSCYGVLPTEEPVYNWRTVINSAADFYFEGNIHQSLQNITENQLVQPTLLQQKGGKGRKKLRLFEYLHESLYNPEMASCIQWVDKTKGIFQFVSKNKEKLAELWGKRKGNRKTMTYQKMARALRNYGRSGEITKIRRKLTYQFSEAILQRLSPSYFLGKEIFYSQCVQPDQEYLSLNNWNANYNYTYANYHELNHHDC
# Procedure, shortened: as §1
# [5] = molecular target: ELF4 (Homo sapiens, UniProt Q99607 1-663); conditions: protein: recombinant; tags: N-terminal GST; dsDNA, one strand shown
# Chain of ELF4 (Q99607 whole entry): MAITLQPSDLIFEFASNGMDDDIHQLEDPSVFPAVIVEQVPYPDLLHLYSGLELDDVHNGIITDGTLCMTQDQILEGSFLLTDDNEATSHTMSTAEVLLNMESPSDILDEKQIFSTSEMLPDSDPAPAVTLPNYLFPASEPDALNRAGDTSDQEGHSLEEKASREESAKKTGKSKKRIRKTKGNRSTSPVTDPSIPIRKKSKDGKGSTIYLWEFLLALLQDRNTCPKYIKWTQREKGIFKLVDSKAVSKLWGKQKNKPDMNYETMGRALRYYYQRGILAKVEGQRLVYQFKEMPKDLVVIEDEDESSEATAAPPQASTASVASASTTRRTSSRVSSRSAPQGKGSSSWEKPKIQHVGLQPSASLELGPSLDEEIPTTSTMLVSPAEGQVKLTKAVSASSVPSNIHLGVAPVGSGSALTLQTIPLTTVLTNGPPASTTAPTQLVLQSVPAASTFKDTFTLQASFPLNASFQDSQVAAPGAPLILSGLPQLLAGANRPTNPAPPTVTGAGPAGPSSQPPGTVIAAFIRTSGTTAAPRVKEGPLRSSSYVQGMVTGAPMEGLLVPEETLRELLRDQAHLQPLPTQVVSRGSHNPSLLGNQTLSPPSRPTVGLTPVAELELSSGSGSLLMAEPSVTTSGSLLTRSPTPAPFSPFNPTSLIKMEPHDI
# Procedure, shortened: as §1
# [6] = molecular target: T3, ELK4 (Homo sapiens, UniProt P28324-2 1-405); conditions: protein: recombinant; tags: N-terminal GST; dsDNA, one strand shown
# T3 sequence: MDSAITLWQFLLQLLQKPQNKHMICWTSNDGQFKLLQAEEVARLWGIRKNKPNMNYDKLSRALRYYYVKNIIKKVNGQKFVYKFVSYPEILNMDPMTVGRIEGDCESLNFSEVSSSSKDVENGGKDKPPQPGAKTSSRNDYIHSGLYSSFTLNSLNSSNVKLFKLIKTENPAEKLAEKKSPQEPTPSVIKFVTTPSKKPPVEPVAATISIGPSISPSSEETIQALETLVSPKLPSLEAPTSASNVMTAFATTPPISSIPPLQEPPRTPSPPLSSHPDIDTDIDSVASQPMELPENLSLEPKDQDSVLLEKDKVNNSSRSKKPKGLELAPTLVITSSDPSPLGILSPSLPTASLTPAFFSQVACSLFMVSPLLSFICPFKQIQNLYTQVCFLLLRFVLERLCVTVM
# Procedure, shortened: as §1
# [7] = molecular target: T4, ETV2 (Homo sapiens, UniProt O00321 1-342); conditions: protein: recombinant; tags: N-terminal GST; dsDNA, one strand shown
# T4 sequence: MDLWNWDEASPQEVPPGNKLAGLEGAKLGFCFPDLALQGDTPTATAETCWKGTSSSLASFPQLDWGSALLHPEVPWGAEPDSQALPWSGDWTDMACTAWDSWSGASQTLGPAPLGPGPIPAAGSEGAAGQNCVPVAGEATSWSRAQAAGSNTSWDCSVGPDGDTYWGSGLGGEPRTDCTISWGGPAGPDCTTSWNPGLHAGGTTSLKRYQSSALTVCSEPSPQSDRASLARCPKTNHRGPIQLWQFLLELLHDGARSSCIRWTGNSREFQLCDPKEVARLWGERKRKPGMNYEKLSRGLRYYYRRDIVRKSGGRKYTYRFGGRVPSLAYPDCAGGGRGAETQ
# Procedure, shortened: as §1
# [8] = molecular target: T5, ELF3 (Homo sapiens, UniProt P78545 1-371); conditions: protein: recombinant; tags: N-terminal GST; dsDNA, one strand shown
# T5 sequence: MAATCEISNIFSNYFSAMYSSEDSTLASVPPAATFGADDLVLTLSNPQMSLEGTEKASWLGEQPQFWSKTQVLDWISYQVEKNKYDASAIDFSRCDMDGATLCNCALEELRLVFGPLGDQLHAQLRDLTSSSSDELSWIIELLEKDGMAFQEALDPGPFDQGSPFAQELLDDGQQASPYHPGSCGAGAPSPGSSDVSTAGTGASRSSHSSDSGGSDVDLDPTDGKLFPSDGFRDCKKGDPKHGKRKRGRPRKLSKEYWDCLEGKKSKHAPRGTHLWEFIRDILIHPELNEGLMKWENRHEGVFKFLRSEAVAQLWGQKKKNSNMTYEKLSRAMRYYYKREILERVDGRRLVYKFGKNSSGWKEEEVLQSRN
# Procedure, shortened: as §1
# [9] = molecular target: CRX (Homo sapiens, UniProt O43186 1-299); conditions: protein: recombinant; tags: N-terminal GST; dsDNA, one strand shown
# Chain of CRX (O43186 whole entry): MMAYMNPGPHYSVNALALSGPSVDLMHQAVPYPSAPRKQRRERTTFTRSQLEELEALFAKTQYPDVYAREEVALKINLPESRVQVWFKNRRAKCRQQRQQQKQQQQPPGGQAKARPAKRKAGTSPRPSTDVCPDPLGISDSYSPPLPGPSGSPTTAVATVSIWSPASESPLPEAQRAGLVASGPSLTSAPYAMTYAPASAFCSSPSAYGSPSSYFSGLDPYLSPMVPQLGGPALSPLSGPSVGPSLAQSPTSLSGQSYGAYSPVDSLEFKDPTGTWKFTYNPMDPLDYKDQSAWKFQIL
# Procedure, shortened: as §1
# [10] = molecular target: ETV1 (Homo sapiens, UniProt P50549 1-477); conditions: protein: recombinant; tags: N-terminal GST; dsDNA, one strand shown
# Chain of ETV1 (P50549 whole entry): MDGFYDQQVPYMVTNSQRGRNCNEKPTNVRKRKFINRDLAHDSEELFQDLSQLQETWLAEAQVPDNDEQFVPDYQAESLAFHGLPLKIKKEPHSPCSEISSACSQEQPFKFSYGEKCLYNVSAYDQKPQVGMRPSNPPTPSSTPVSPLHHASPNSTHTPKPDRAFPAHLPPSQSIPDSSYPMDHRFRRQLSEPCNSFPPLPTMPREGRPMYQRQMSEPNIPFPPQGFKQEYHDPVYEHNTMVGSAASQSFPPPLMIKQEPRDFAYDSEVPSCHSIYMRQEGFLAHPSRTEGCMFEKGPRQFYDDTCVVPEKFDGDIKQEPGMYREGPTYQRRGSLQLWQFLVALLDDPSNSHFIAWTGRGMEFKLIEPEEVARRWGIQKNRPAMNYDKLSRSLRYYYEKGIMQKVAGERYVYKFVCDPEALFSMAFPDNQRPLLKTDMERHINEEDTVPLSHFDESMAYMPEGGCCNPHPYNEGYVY
# Procedure, shortened: as §1
# [11] = molecular target: T6, ERF (Homo sapiens, UniProt P50548 1-548); conditions: protein: recombinant; tags: N-terminal GST; dsDNA, one strand shown
# T6 sequence: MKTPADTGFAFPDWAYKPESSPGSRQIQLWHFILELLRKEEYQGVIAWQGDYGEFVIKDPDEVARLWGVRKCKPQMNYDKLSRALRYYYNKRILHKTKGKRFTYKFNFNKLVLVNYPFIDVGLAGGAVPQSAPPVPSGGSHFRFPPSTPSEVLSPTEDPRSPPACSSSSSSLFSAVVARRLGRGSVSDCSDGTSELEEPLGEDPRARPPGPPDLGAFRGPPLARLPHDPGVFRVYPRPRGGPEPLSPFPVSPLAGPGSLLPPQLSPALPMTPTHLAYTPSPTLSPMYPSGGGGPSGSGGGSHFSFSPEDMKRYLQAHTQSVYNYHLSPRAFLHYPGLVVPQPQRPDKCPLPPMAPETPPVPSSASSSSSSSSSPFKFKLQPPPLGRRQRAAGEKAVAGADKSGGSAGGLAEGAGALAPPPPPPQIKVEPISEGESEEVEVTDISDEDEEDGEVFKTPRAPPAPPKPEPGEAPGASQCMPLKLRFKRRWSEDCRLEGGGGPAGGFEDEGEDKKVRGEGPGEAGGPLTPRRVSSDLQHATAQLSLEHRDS
# Procedure, shortened: as §1
# [12] = molecular target: T7, ETV3L (Homo sapiens, UniProt Q6ZN32 1-361); conditions: protein: recombinant; tags: N-terminal GST; dsDNA, one strand shown
# T7 sequence: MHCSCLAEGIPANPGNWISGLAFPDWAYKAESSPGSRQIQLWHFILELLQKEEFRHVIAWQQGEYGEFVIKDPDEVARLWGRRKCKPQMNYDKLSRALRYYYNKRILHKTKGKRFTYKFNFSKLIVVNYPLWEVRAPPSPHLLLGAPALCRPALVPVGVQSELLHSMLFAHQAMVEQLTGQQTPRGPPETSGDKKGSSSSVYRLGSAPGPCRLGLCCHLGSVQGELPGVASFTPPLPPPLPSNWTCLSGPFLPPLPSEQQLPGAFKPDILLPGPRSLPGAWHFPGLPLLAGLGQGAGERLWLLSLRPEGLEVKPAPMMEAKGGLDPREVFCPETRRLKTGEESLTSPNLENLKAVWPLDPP
# Procedure, shortened: as §1
# [13] = molecular target: T8, ETS2 (Homo sapiens, UniProt P15036 1-469); conditions: protein: recombinant; tags: N-terminal GST; dsDNA, one strand shown
# T8 sequence: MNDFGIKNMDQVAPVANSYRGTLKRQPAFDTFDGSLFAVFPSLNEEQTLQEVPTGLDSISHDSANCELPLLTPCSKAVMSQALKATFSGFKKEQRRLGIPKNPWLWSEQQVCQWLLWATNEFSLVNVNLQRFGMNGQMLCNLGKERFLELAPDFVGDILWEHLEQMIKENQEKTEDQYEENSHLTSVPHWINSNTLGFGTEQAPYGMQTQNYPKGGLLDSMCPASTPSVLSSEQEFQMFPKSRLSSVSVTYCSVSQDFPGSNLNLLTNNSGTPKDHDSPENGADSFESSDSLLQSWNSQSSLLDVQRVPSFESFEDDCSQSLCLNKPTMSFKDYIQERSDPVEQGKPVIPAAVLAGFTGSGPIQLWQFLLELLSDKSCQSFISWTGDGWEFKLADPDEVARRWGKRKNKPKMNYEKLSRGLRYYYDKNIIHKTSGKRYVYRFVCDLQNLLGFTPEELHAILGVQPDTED
# Procedure, shortened: as §1
# [14] = molecular target: T9, SPDEF (Homo sapiens, UniProt O95238 1-335); conditions: protein: recombinant; tags: N-terminal GST; dsDNA, one strand shown
# T9 sequence: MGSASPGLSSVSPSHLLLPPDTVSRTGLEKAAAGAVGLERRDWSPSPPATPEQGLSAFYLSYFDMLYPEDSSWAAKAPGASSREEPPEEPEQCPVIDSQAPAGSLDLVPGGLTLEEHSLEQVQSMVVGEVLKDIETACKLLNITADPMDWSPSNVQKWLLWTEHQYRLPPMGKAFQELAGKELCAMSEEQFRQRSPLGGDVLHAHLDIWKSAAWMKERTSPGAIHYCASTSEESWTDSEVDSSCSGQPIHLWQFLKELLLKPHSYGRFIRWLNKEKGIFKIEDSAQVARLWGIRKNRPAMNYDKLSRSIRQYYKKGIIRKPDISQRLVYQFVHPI
# Procedure, shortened: as §1
# [15] = molecular target: T10, ETV7 (Homo sapiens, UniProt Q9Y603 1-341); conditions: protein: recombinant; tags: N-terminal GST; dsDNA, one strand shown
# T10 sequence: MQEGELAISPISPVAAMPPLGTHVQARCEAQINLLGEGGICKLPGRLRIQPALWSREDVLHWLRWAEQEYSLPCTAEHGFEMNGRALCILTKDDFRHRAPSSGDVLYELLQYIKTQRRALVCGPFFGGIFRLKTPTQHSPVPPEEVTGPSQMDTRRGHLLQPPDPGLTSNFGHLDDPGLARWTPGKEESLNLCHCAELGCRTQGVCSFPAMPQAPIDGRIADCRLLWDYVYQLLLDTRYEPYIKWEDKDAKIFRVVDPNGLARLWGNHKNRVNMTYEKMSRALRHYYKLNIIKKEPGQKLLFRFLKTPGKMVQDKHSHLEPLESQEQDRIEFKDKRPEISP
# Procedure, shortened: as §1
# [16] = molecular target: T11, ELF5 (Homo sapiens, UniProt Q9UKW6-2 1-255); conditions: protein: recombinant; tags: N-terminal GST; dsDNA, one strand shown
# T11 sequence: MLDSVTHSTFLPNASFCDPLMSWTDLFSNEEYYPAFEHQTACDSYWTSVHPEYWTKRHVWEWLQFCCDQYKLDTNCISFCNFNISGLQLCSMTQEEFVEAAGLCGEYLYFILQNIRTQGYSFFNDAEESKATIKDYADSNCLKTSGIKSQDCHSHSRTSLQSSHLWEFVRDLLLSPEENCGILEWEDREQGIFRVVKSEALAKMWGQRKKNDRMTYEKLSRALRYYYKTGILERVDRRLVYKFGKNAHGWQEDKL
# Procedure, shortened: as §1
# [17] = molecular target: T12, ETV3 (Homo sapiens, UniProt P41162-2 1-143); conditions: protein: recombinant; tags: N-terminal GST; dsDNA, one strand shown
# T12 sequence: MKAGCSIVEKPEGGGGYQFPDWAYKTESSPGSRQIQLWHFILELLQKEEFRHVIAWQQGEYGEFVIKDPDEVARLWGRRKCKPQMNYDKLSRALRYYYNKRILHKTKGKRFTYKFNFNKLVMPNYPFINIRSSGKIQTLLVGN
# Procedure, shortened: as §1
# [18] = molecular target: ETV6 (Homo sapiens, UniProt P41212 1-452); conditions: protein: recombinant; tags: N-terminal GST; dsDNA, one strand shown
# Chain of ETV6 (P41212 whole entry): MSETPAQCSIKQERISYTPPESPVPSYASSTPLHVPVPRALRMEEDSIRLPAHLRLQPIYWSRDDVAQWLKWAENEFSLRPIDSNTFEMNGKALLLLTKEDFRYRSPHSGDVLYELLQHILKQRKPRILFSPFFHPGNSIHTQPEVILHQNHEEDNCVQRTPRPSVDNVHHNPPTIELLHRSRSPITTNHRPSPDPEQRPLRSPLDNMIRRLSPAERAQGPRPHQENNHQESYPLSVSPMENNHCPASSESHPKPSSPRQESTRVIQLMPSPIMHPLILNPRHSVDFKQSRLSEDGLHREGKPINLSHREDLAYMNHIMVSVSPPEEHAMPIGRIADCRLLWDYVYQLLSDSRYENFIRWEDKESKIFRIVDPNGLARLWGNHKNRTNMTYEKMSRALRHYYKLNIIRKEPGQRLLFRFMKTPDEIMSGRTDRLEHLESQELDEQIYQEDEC
# Procedure, shortened: as §1
sequence,measurement,setting,value
AAAATC,binding signal,[1],"1.19 fold enrichment (6-mer frequency, TF over GST control)"
same,binding signal,[2],"1.19 fold enrichment (6-mer frequency, TF over GST control)"
same,binding signal,[3],"1.51 fold enrichment (6-mer frequency, TF over GST control)"
same,binding signal,[4],"1.07 fold enrichment (6-mer frequency, TF over GST control)"
same,binding signal,[5],"1.23 fold enrichment (6-mer frequency, TF over GST control)"
same,binding signal,[6],"1.05 fold enrichment (6-mer frequency, TF over GST control)"
same,binding signal,[7],"1.28 fold enrichment (6-mer frequency, TF over GST control)"
same,binding signal,[8],"1.11 fold enrichment (6-mer frequency, TF over GST control)"
same,binding signal,[9],"1.62 fold enrichment (6-mer frequency, TF over GST control)"
same,binding signal,[10],"1.12 fold enrichment (6-mer frequency, TF over GST control)"
same,binding signal,[11],"1.17 fold enrichment (6-mer frequency, TF over GST control)"
same,binding signal,[12],"1.18 fold enrichment (6-mer frequency, TF over GST control)"
same,binding signal,[13],"1.14 fold enrichment (6-mer frequency, TF over GST control)"
same,binding signal,[14],"1.2 fold enrichment (6-mer frequency, TF over GST control)"
same,binding signal,[15],"1.16 fold enrichment (6-mer frequency, TF over GST control)"
same,binding signal,[16],"1.15 fold enrichment (6-mer frequency, TF over GST control)"
same,binding signal,[17],"1.13 fold enrichment (6-mer frequency, TF over GST control)"
same,binding signal,[18],"1.19 fold enrichment (6-mer frequency, TF over GST control)"
